# Active and inactive are the calls of the source. How the calls were made is not given here. Numbered stars: 1 amine (or outer) side, 2 acyl side, 3 side chain; on linkers, the order of the positions; unused ones are H or OH. Bridge positions count the residues as written; N and C are the ends. Square brackets hold non-standard residues; d marks the D form. Peptide text beside a SMILES is read from it. I, II: the chains in the order shown. ξ: configuration not given here. Actinocin(9to1) = Cc1c2oc3c(C)ccc(C(=O)[*:1])c3nc-2c(C(=O)[*:2])c(N)c1=O; ξNMeV = CNC(C(=O)O)C(C)C; ξV = CC(C)C(N)C(=O)O; Sar = CNCC(=O)O
# Tests used:
# [1] = Immunotoxin (HA22) sensitization/mitigation study. Vehicle arm (PBS) (AID 1159510); settings: cancer cells viability with PBS vehicle (HA22 study); series mostly up to 46.1 µM
# [2] = Immunotoxin (SS1P) sensitization/mitigation study. Vehicle arm (DMEM) (AID 1159513); settings: cell viability with vehicle (DMEM); series mostly up to 46.1 µM
# Potency means the concentration at half of the fitted maximal effect.
SMILES,Potency [1],Potency [2]
Cn1cc(-c2[nH]c3cc(NC(=O)[C@H](N)C4CCCCC4)cc4c3c2C=NNC4=O)cn1,0.59 µM (active),1.87 µM (active)
COc1ccc2c(c1)CC[C@H]1[C@@H]2CC[C@]2(C)[C@@H](NCCCCCCN3C(=O)C=CC3=O)CC[C@H]12,20.9 µM (active),20.9 µM (active)
O=C(O)CCC1CCC(c2cc(F)ccc2F)(S(=O)(=O)c2ccc(Cl)cc2)CC1 (centres undefined),inactive,inactive
NC(=O)Nc1cc(-c2cccc(F)c2)sc1C(=O)N[C@H]1CCCNC1,0.105 µM (active),0.59 µM (active)
C[C@@]12O[C@@H](C[C@]1(O)CO)n1c3ccccc3c3c4c(c5c6ccccc6n2c5c31)CNC4=O,0.209 µM (active),0.0296 µM (active)
CC(C)(N)C(=O)N[C@H](COCc1ccccc1)C(=O)N1CCC2(CC1)CN(S(C)(=O)=O)c1ccccc12,18.7 µM (active),8.33 µM (active)
CCN(CC)CCOc1ccc(Nc2ncc3cc(-c4c(Cl)cccc4Cl)c(=O)n(C)c3n2)cc1,1.18 µM (active),0.332 µM (active)
CCCCN1CCC(CNC(=O)c2c3n(c4ccccc24)CCCO3)CC1,inactive,inactive
CCCCCCCc1ccc(CCc2cccc(O)c2C(=O)O)cc1,23.5 µM (active),18.7 µM (active)
CC[C@@H](C(=O)O)C1CC[C@H](C)C([C@@H](C)[C@H](O)[C@H](C)C(=O)[C@H](CC)C2O[C@]3(C=C[C@@H](O)[C@]4(CC[C@@](C)(C5CC[C@](O)(CC)[C@H](C)O5)O4)O3)[C@H](C)C[C@@H]2C)O1 (some centres undefined),0.0418 µM (active),20.9 µM (active)
CCOc1ccn(-c2ccc(F)cc2)c(=O)c1C(=O)Nc1ccc(Oc2ccnc(N)c2Cl)c(F)c1,18.7 µM (active),23.5 µM (active)
CNC(=O)c1cc(Oc2ccc(NC(=O)Nc3ccc(Cl)c(C(F)(F)F)c3)c(F)c2)ccn1,20.9 µM (active),26.4 µM (active)
O=C(Nc1ccc(OC(F)(F)F)cc1)c1sccc1NCc1ccnc2ccccc12,18.7 µM (active),18.7 µM (active)
O=C(C=Cc1ccc(/C=C/C(=O)Nc2ccc(C3=NCCN3)cc2)cc1)Nc1ccc(C2=NCCN2)cc1,inactive,inactive
C=C1C(=CC=C2CCCC3(C)[C@@H]([C@H](C)C=CC=CC(O)(CC)CC)CC[C@@H]23)C[C@@H](O)C[C@@H]1O (some centres undefined),23.5 µM (active),20.9 µM (active)
CC=C1NC(=O)[C@H]2CSSCCC=C[C@H](CC(=O)N[C@H](C(C)C)C(=O)N2)OC(=O)[C@H](C(C)C)NC1=O,0.0017 µM (active),0.0019 µM (active)
c1ccc2c(-c3cnn4cc(-c5ccc(N6CCNCC6)cc5)cnc34)ccnc2c1,14.8 µM (active),18.7 µM (active)
CCN(c1ccccc1)c1cc(NC)[n+](C)c(C)n1,18.7 µM (active),18.7 µM (active)
COc1cc2c(Oc3ccc(-c4cnc(Nc5ccc(F)cc5)n(C)c4=O)cc3F)ccnc2cc1OCCCN1CCOCC1,18.7 µM (active),20.9 µM (active)
CCC=CC[C@H]1C(=O)CC[C@@H]1CC(=O)OC,inactive,inactive
CC[C@H](CO)Nc1nc(NCc2ccccc2)c2ncn(C(C)C)c2n1,20.9 µM (active),23.5 µM (active)

SMILES,Potency [1],Potency [2]
CCOc1cc(C=C2C(=O)N(c3ccccc3)N=C2C)cc(Cl)c1OCC(=O)OC,18.7 µM (active),inactive
COc1ccc2c(c1)CC[C@@H](CN(C)CC(=O)O)[C@H]2c1ccccc1,inactive,inactive
Nc1ccccc1NC(=O)c1ccc(CNc2nccc(-c3cccnc3)n2)cc1,0.132 µM (active),0.187 µM (active)
CN1CC[C@@H](c2c(O)cc(O)c3c(=O)cc(-c4ccccc4Cl)oc23)[C@@H](O)C1,0.0166 µM (active),0.0469 µM (active)
C1=CCOCc2cc(ccc2OCCN2CCCC2)Nc2nccc(n2)-c2cccc(c2)OCC1,3.72 µM (active),2.64 µM (active)
CCOC(=O)C(C)Oc1cccc2c(=O)n(CC(=O)Nc3ccc4c(c3)OCCO4)ccc12 (centres undefined),inactive,inactive
COc1cc2nc(-c3ccc(N4CCN(C)CC4)cc3)nc(NCCN3CCOCC3)c2cc1OC,2.35 µM (active),18.7 µM (active)
O=C(Nc1cccnc1)N1CCC(Cc2cccc(Oc3ccc(C(F)(F)F)cn3)c2)CC1,16.6 µM (active),6.62 µM (active)
CCNC(=O)c1noc(-c2cc(C(C)C)c(O)cc2O)c1-c1ccc(CN2CCOCC2)cc1,0.0015 µM (active),0.0021 µM (active)
CC(C)(C)c1[nH]cnc1C=c1[nH]c(=O)c(=Cc2ccccc2)[nH]c1=O,0.0074 µM (active),0.0118 µM (active)
CN(c1ncccc1CNc1nc(Nc2ccc3c(c2)CC(=O)N3)ncc1C(F)(F)F)S(C)(=O)=O,1.48 µM (active),2.96 µM (active)
Nc1nc(-c2nn(Cc3ccccc3F)c3ncccc23)nc(N)c1N1CCOCC1,inactive,inactive
COC(=O)c1ccc2c(C(=Nc3ccc(N(C)C(=O)CN4CCN(C)CC4)cc3)c3ccccc3)c(O)[nH]c2c1,0.209 µM (active),1.18 µM (active)
COCCNCCCn1c(C(=O)CF)c(-c2ccc(C)cc2)c2c(N)ncnc21,inactive,inactive
C1Cc2[nH]nc(-c3nn[nH]n3)c2C1,inactive,inactive
"Cc1c2oc3c(C)ccc(C(=O)N[C@@H]4C(=O)NC(C(C)C)C(=O)N5CCC[C@H]5C(=O)N(C)CC(=O)N(C)C(C(C)C)C(=O)O[C@@H]4C)c3nc-2c(C(=O)N[C@@H]2C(=O)NC(C(C)C)C(=O)N3CCC[C@H]3C(=O)N(C)CC(=O)N(C)C(C(C)C)C(=O)O[C@@H]2C)c(N)c1=O (some centres undefined) (I: T[ξV]P[Sar][ξNMeV] / II: T[ξV]P[Sar][ξNMeV]; ester I:1-I:C, II:1-II:C; linker I:N-II:N via Actinocin(9to1))",0.0332 µM [activator] (active),0.003 µM (active)
Cc1cc(Nc2nc(N[C@@H](C)c3ncc(F)cn3)ncc2Cl)n[nH]1,inactive,inactive
CC(C)c1ccc(Cn2ccc3c4c(N)nc(NC5CC5)nc4ccc32)cc1,3.32 µM (active),0.935 µM (active)
Nc1nc(Nc2ccc(S(N)(=O)=O)cc2)nn1C(=O)c1c(F)cccc1F,0.833 µM (active),3.72 µM (active)
CC(C)CC(=O)Nc1n[nH]c2c1CN(C(=O)C1CCN(C)CC1)C2(C)C,0.0526 µM (active),0.264 µM (active)
C=CCn1c(=O)c2cnc(Nc3ccc(N4CCN(C)CC4)cc3)nc2n1-c1cccc(C(C)(C)O)n1,0.187 µM (active),0.166 µM (active)

SMILES,Potency [1],Potency [2]
NC(=O)Nc1cc(-c2ccc(CN3CCOCC3)c(F)c2)sc1C(=O)N[C@H]1CCCNC1,0.0418 µM (active),0.209 µM (active)
Fc1cc(-c2cccc3ncc(-c4cnn(C5CCNCC5)c4)nc23)cc(F)c1CN1CCOCC1,23.5 µM (active),23.5 µM (active)
O=C(C1CC1)N1CC[C@@H](Cn2c(-c3ccc(-c4ccc5occc5c4)cc3)nc3cnccc32)C1,20.9 µM (active),16.6 µM (active)
OCCn1cc(-c2ccc3c(c2)CCC3=NO)c(-c2ccncc2)n1,inactive,inactive
O=C(NCCS(=O)(=O)c1ccc(C(F)(F)F)cn1)c1ccc(Cl)cc1,inactive,inactive
CC(=O)OCCN1C(=O)c2c(C)nc3ccc(S(=O)(=O)N4CCOCC4)cc3c2C1=O,inactive,inactive
O=S(=O)(N=Cc1c(O)ccc2ccccc12)c1cccs1,16.6 µM (active),inactive
CC(C)C(=O)Nc1ncc(-c2cc(C(F)F)nn2-c2c(Cl)cccc2Cl)s1,11.8 µM (active),18.7 µM (active)
COCC(=O)NCC=Cc1ccc2ncnc(Nc3ccc(Oc4ccc(C)nc4)c(C)c3)c2c1,23.5 µM (active),18.7 µM (active)
CC1(O)CC(c2nc(-c3ccc4ccc(-c5ccccc5)nc4c3)c3c(N)nccn23)C1 (centres undefined),29.6 µM (active),18.7 µM (active)
CCn1c(-c2nonc2N)nc2cnc(Oc3cccc(NC(=O)c4ccc(OCCN5CCOCC5)cc4)c3)cc21,18.7 µM (active),7.43 µM (active)
COc1ccc(-c2ccc3c(N4CCOCC4)nc(N4C[C@@H](C)O[C@@H](C)C4)nc3n2)cc1CO,1.48 µM (active),0.105 µM (active)
CC(C)[C@]12O[C@H]1[C@@H]1O[C@]13[C@]1(O[C@H]1C[C@H]1C4=C(CC[C@@]13C)C(=O)OC4)[C@@H]2O,0.0042 µM (active),0.0074 µM (active)
Cn1c(=O)n(-c2ccc(C(C)(C)C#N)cc2)c2c3cc(-c4cnc5ccccc5c4)ccc3ncc21,3.72 µM (active),0.0332 µM (active)
CCC(=O)N[C@H]1CC[C@H](C(=O)N(C)c2ccc(-c3nc4ccccc4o3)cc2)C1,7.43 µM (active),7.43 µM (active)
Cc1n[nH]c(C)c1Cc1sc2c(c1C(=O)N1C[C@H](O)CO1)c(=O)n(C)c(=O)n2CC(C)C,0.0019 µM (active),inactive
CC(=O)N(C)C1(c2ccccc2)CCN(CCC[C@]2(c3ccc(Cl)c(Cl)c3)CCCN(C(=O)c3ccccc3)C2)CC1,13.2 µM (active),18.7 µM (active)
CC(C)(C)c1cnc(CSc2cnc(NC(=O)C3CCNCC3)s2)o1,0.0332 µM (active),0.0526 µM (active)
Cc1cccc(C=NNc2cc(N3CCOCC3)nc(OCCc3ccccn3)n2)c1,4.69 µM (active),20.9 µM (active)
COc1cc2c(Oc3ccc(NC(=O)C4(C(=O)Nc5ccc(F)cc5)CC4)cc3F)ccnc2cc1OCCCN1CCOCC1,16.6 µM (active),16.6 µM (active)
